Results taken from PubChem BioAssay (Tox21).
Inconclusive results are not listed. Active and inactive are the calls of the source. Unless noted, calls follow the shape of the dose curve; as a rule, active = well fitted curve in the direction sought with a large enough effect in the repeat runs; inconclusive = weak or mixed curves; inactive = no such curve, though single readings can be large; an effect the other way counts as inactive or inconclusive.

How the values were obtained:
[1] = qHTS assay to identify small molecule antagonists of the estrogen receptor alpha (ER-alpha) signaling pathway using the BG1 cell line in the presence of 0.1 nM 17-beta-estradiol - cell viability counter screen (AID 1259241); also: nearly all actives have a fitted effect of over 40% in size
Outline: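 Measures cytotoxicity alongside the ER-alpha antagonist readout: VM7Luc4E2 cells, charcoal-stripped serum, 0.1 nM 17beta-estradiol final, 22 hr compound incubation at 37C, CellTiter-Fluor fluorescence.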

[2] = qHTS assay to identify small molecule antagonists of the androgen receptor (AR) signaling pathway using the MDA cell line in the presence of 0.5 nM R1881 - cell viability counter screen (AID 1259242); also: nearly all actives have a fitted effect of over 45% in size
Outline: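 Fluorescence from CellTiter-Fluor, which reports protease activity of live cells, was read 30 min after reagent addition to MDA-kb2 cells that had been incubated 16 hr with compound and 0.5 nM R1881.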

[3] = molecular target: Androgen receptor (Homo sapiens) (UniProt P10275); test: qHTS assay to identify small molecule antagonists of the androgen receptor (AR) signaling pathway using the MDA cell line in the presence of 0.5 nM R1881 (AID 1259243); also: nearly all actives have a fitted effect of over 50% in size
Sequence of Androgen receptor (Homo sapiens) (P10275 whole entry, looked up): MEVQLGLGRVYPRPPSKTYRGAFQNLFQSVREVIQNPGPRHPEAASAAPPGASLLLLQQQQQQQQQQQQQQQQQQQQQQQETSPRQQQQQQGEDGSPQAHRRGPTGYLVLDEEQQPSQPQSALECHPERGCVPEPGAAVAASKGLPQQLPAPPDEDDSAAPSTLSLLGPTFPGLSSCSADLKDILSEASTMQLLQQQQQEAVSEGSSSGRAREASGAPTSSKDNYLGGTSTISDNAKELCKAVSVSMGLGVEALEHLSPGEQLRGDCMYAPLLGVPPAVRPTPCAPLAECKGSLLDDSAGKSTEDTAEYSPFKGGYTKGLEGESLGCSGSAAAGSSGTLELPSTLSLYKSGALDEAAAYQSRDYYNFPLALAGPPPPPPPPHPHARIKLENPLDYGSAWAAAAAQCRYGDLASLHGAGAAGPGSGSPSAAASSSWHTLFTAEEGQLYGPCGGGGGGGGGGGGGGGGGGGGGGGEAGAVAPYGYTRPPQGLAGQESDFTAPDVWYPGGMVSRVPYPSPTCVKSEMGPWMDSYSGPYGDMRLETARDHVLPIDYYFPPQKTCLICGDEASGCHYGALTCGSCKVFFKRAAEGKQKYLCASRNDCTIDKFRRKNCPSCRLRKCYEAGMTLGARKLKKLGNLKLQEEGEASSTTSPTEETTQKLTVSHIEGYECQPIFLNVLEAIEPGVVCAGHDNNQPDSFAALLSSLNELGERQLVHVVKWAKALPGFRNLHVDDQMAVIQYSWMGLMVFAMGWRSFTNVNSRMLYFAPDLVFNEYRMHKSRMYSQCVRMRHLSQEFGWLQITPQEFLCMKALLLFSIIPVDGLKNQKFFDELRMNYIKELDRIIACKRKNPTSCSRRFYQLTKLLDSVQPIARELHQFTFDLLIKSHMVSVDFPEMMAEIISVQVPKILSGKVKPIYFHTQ
Outline: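 Inhibition of R1881 (0.5 nM final) induced reporter signal was measured in human MDA-kb2 cells; note the MMTV promoter also responds to GR. Exposure lasted 16 hr at 37C.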

[4] = molecular target: Estrogen receptor (Homo sapiens) (UniProt P03372); test: qHTS assay to identify small molecule antagonists of the estrogen receptor alpha (ER-alpha) signaling pathway using the BG1 cell line in the presence of 0.1 nM 17-beta-estradiol (AID 1259244); also: nearly all actives have a fitted effect of over 50% in size
Sequence of Estrogen receptor (Homo sapiens) (P03372 whole entry, looked up): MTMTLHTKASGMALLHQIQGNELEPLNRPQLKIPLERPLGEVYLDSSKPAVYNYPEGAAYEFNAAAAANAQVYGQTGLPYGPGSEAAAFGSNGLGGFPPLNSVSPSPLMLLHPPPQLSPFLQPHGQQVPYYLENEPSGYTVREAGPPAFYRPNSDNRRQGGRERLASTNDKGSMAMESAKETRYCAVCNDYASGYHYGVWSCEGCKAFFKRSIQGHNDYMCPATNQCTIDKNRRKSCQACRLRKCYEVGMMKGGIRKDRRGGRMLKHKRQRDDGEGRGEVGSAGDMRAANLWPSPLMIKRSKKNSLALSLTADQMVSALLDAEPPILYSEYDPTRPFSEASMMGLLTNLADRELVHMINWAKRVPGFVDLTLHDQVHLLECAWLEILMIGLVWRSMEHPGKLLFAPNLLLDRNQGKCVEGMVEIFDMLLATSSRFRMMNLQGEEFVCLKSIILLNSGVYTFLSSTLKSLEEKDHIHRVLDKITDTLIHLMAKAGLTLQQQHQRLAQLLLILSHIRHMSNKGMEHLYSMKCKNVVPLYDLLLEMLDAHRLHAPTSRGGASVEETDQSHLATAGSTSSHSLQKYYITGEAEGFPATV
Outline: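 Quantitative high-throughput screen in VM7Luc4E2 cells: compound plus 0.1 nM E2 (final), 22 h, 37C, 5% CO2; ONE-Glo added, 30 min room temperature, luminescence measured.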

[5] = qHTS assay to identify small molecule phospholipidosis (PLD) inducers (AID 1259344; active = well fitted curve in the direction sought with a large enough effect; an effect the other way counts as inactive or inconclusive; also: potency is read from the fitted curve at half-maximal effect)
Outline: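 Phospholipidosis is scored by imaging LipidTOX-stained pits in HepG2 cells exposed to compound for 24 h at 37 C; pit counts and integrated intensities per well and per cell serve as outputs.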

[6] = qHTS assay to identify small molecule HDAC inhibitors (AID 1259364); also: top concentration of the series differs between compounds; nearly all actives have a fitted effect of over 45% in size
Outline: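 Endogenous HDAC class I/II activity was measured in wild-type HCT-116 cells by HDAC-Glo luminescence after 2 h compound treatment.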

[7] = qHTS assay to identify small molecule agonists of the sonic hedgehog signaling (Shh) pathway - cell viability counter screen (AID 1259366); also: nearly all actives have a fitted effect of over 50% in size
Outline: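 After a 4hr attachment at 37C, NIH/3T3 cells bearing an integrated Gli1-driven luciferase reporter were dosed with compounds. Treatment lasted 24hr, with the final hour including CellTiter-Fluor for a fluorescence viability measurement.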

[8] = qHTS assay to identify small molecule antagonists of the sonic hedgehog signaling (Shh) pathway - cell viability counter screen (AID 1259367); also: nearly all actives have a fitted effect of over 55% in size
Outline: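 Cells: 3T3 Gli1-Luc, 2,000/well, 4 hr pre-incubation. Compounds in DMSO, then conditioned medium. Incubation 24 hr, 37C, 5% CO2. CellTiter-Fluor at 23 hr, 1 hr, fluorescence.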

[9] = qHTS assay to identify small molecule agonists of the sonic hedgehog signaling (Shh) pathway (AID 1259368; calls by dose curve;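 also: NIH/3T3-derived 3T3Gli1-Luc cells carrying a stable Gli1-driven firefly luciferase reporter; series mostly up to about 92 µM; nearly all actives have a fitted effect of over 15% in size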)
Outline: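 Luminescent signal was taken as a measure of Gli1-controlled luciferase expression in stably transfected NIH/3T3-derived cells that had been treated for 24 hr with compounds delivered in DMSO.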

[10] = qHTS assay to identify small molecule antagonists of the sonic hedgehog signaling (Shh) pathway (AID 1259369; calls by dose curve; also: nearly all actives have a fitted effect of over 45% in size; also: potency is read from the fitted curve at half-maximal effect)
Outline: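 Screening used 3T3Gli1-Luc cells at 2,000 per well, compounds delivered in DMSO, and conditioned medium as agonist stimulus; plates incubated 24hr at 37 C and 5% CO2 before a 30min luciferase step.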

[11] = molecular target: Estrogen receptor beta (Homo sapiens) (UniProt Q92731); test: qHTS assay to identify small molecule agonists of the estrogen receptor beta (ER-beta) signaling pathway (AID 1259377; active = well fitted activation curve with a large enough effect in the signal ratio in the repeat runs, not every such curve was filed as active; the % refers to the signal ratio)
Sequence of Estrogen receptor beta (Homo sapiens) (Q92731 whole entry, looked up): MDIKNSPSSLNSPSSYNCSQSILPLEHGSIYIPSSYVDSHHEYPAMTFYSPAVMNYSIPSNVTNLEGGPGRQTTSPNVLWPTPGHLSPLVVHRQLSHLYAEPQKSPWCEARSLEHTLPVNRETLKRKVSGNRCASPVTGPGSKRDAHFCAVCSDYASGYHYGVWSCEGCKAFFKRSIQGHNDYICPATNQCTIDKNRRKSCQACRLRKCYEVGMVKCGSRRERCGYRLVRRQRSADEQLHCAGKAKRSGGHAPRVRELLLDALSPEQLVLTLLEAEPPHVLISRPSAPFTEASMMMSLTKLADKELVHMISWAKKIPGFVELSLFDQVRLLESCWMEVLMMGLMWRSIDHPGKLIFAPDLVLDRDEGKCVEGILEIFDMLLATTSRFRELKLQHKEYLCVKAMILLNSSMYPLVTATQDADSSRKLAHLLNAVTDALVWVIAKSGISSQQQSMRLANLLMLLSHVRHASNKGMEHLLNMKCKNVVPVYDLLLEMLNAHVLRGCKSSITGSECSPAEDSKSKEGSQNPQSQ
Outline: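 In HEK293T cells bearing a UAS-beta-lactamase reporter under ER-beta control, DMSO-delivered compounds were incubated for 16 hr at 37C. Activity was detected as fluorescence 2 hours after LiveBLAzer B/G FRET substrate addition.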

[12] = qHTS assay to identify small molecule agonists of the androgen receptor (AR) signaling pathway in the presence of an antagonist - cell viability counter screen (AID 1259379);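 also: MDA-kb2 human breast cancer cells carrying an MMTV luciferase reporter; series mostly up to about 92 µM; nearly all actives have a fitted effect of over 25% in size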
Outline: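 In MDA-kb2 cells (human breast carcinoma, MMTV-luciferase), compounds at 15 concentrations plus 3.0uM nilutamide; 16 hr, 37C, 0% CO2; CellTiter-Fluor fluorescence read for viability.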

[13] = molecular target: Androgen receptor (Homo sapiens) (UniProt P10275); test: qHTS assay to identify small molecule agonists of the androgen receptor (AR) signaling pathway in the presence of an antagonist (AID 1259381; calls by dose curve; also: nearly all actives have a fitted effect of over 15% in size)
Outline: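 Here, 15-concentration compound series were pin-transferred onto MDA-kb2 MMTV-luciferase cells already dosed with nilutamide (3.0uM final). After 16hr at 37C, ONE-Glo was added and luminescence read 30min later at room temperature.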

[14] = molecular target: Estrogen receptor (Homo sapiens) (UniProt P03372); test: qHTS assay to identify small molecule agonists of the estrogen receptor alpha (ER-alpha) signaling pathway in the presence of an antagonist (AID 1259383; calls by dose curve; also: top concentration of the series differs between compounds; nearly all actives have a fitted effect of over 15% in size)
Outline: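 In VM7Luc4E2 cells, 4,000 per well, compounds at 15 concentrations were co-incubated 22hr at 37C with 10.0nM final ICI-182,780. Luminescence from the stably transfected 4×ERE-luciferase reporter was recorded 30min after ONE-Glo addition.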

[15] = qHTS assay to identify small molecule agonists or antagonists of the thyroid stimulating hormone receptor (TSHR) signaling pathway - wild type cell line counter screen (AID 1259384; calls by dose curve)
Outline: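 Counter screen in untransfected Hek293: compounds (15-point titration, triplicate) plus phosphodiesterase inhibitor Ro20-1724 added after 18 h plating; 30 min RT. Intracellular cAMP via competitive d2/cryptate immunoassay, 1 h incubation.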

[16] = molecular target: Thyrotropin receptor (Homo sapiens) (UniProt P16473); test: qHTS assay to identify small molecule antagonists of the thyroid stimulating hormone receptor (TSHR) signaling pathway (AID 1259385; calls by dose curve; also: nearly all actives have a fitted effect of over 20% in size)
Sequence of Thyrotropin receptor (Homo sapiens) (P16473 whole entry, looked up): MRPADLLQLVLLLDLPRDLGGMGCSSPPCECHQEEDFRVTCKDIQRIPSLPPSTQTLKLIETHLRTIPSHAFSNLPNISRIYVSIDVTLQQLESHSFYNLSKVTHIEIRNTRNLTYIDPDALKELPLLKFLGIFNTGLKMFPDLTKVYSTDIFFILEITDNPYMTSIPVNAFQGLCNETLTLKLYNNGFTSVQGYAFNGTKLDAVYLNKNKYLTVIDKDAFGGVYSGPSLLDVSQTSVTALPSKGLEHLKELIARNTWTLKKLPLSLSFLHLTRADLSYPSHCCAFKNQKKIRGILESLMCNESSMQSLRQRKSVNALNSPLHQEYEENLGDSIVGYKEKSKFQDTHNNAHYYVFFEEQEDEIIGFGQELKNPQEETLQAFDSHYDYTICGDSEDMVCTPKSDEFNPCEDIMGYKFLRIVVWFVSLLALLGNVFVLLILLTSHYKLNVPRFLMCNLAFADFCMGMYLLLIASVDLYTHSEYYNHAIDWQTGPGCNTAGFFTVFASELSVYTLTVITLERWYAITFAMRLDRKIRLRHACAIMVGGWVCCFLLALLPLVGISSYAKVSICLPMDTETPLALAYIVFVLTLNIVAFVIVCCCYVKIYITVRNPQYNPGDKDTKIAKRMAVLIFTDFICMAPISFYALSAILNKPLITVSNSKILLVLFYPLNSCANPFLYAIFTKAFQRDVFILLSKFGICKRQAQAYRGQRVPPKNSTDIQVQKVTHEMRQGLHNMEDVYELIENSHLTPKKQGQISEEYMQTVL
Outline: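 Antagonist mode: compound-treated TSHR-expressing HEK293 cells were stimulated with 1.5 ng/mL TSH (final) in presence of Ro20-1724 for 30 min at RT. HTRF cAMP detection after 1 h; each compound tested at 15 concentrations, triplicate.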

[17] = qHTS assay to identify small molecule HDAC inhibitors - cell viability counter screen (AID 1259365); also: series mostly up to about 92 µM; nearly all actives have a fitted effect of over 50% in size
Outline: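 Following a 2hr exposure of overnight-plated wild-type HCT-116 cells to DMSO-delivered compounds, CellTiter-Glo was added and luminescence recorded after 30min at room temperature.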

[18] = molecular target: Estrogen receptor beta (Homo sapiens) (UniProt Q92731); test: qHTS assay to identify small molecule antagonists of the estrogen receptor beta (ER-beta) signaling pathway (AID 1259378; active = well fitted inhibition curve with a large enough effect in the signal ratio in the repeat runs, not every such curve was filed as active; the % refers to the signal ratio)
Outline: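 Antagonist mode: compounds added to beta-lactamase reporter HEK293T ER-beta-UAS cells stimulated with E2 (1nM final), 16 hr at 37C. LiveBLAzer B/G FRET substrate, 2 hours room temperature, fluorescence read-out.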

[19] = qHTS assay to identify small molecule agonists of the estrogen receptor beta (ER-beta) signaling pathway - cell viability counter screen (AID 1259380); also: nearly all actives have a fitted effect of over 30% in size
Outline: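 Viability of ER-beta-UAS-bla HEK293T cells was determined by CellTiter-Glo luminescence following 16 hr treatment with test compounds at 37C.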

[20] = qHTS assay to identify small molecule antagonists of the estrogen receptor beta (ER-beta) signaling pathway - cell viability counter screen (AID 1259382);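 also: HEK293T cells carrying ER-beta-UAS-bla reporter stimulated with estradiol; series mostly up to about 92 µM; nearly all actives have a fitted effect of over 55% in size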
Outline: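 Tox21 10K library tested in qHTS format on ER-beta-bla HEK293T cells stimulated with 1nM E2; 16 hr treatment at 37C. Same-well CellTiter-Glo luminescence served as the cell viability measure.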

Measured: Potency

O=C(O)COC(=O)Cc1ccccc1Nc1c(Cl)cccc1Cl
not listed: [17] | [18] | [19] | [20]
inactive: all other assays above

CC(C)CCCC(C)CCO (stereo not drawn)
active: [10] 61.1 µM
not listed: [4] | [5] | [7] | [11]
inactive: all other assays above

CN1CCN(C2=Nc3ccccc3Sc3ccc(Cl)cc32)CC1
active: [5] 11.2 µM
not listed: [4] | [11] | [14]
inactive: all other assays above

NC(=S)N/N=C/c1cccnc1
not listed: [4] | [11] | [14] | [16] | [17] | [18]
inactive: all other assays above
